Experiment [1] addresses T1, Aspartate--tRNA(Asp/Asn) ligase (Mycobacterium tuberculosis (strain ATCC 25618 / H37Rv)) (UniProt P9WFW3).
T1 sequence (whole entry): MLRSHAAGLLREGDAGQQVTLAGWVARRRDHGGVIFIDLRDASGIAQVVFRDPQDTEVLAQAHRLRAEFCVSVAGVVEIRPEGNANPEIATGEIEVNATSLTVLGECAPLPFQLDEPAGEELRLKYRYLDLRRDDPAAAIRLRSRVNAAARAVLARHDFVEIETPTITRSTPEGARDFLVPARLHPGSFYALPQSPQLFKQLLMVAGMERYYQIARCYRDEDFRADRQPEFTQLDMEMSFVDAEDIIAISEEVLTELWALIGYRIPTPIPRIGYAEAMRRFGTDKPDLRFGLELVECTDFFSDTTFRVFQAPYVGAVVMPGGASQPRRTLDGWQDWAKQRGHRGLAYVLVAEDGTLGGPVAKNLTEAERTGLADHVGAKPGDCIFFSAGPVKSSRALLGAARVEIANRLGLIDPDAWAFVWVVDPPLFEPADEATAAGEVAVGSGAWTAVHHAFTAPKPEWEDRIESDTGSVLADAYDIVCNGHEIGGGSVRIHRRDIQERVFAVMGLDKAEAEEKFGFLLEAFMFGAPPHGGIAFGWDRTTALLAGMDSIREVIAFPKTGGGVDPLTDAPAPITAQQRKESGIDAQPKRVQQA
The experiment in a line: Assay for Asp RNA synthetase-1 from Mycobacterium tuberculosis. The class given is functional. Also on record: scale not given: direction of the effect not stated beside the values. To be noted: 30 µM.

The target in experiment [2] is Shiga toxin 2 (Escherichia coli O157:H7) (UniProt P09385+P09386). The experiment in a line: E. coli 0.157:H7 Shiga Toxin SOP - stx2 screening assay. The class given is functional. The arrangement: scale not given: direction of the effect not stated beside the values. To be noted: 30 µM.

Percent Effect data for 17 molecules are collected here from ChEMBL document CHEMBL3988442, “University of Dundee, Small-Polar-MMV Screening Library” (2021).

In the case of `N#Cc1ccc(C(=O)N2CC[C@H]3[C@@H]2CCC(=O)N3c2ccccc2)cc1`, the figures for the Percent Effect in experiment [1] and in experiment [2] were 0.485% and -9.64%, respectively.
`CC(=O)N1CC(=O)N(c2ccccc2)CC12CCN(Cc1nccs1)C2` (centres undefined): the Percent Effect in experiment [1] is 7.34%; in experiment [2], -17.5%.
`Cc1ccc(C(=O)NCCS(C)(=O)=O)c(=O)[nH]1`: the Percent Effect in experiment [1] is -3.5%; in experiment [2], -4.7%.
The matching figures for `O=C(Cn1cc(I)cn1)N1CCc2ccccc2C1`: 2.67% and -31%.
On the same counts, the results for `COC(=O)c1cc(C(=O)N2CCOCC2(C)C)n(-c2ccccc2)n1` are -4.48% and 13.3%.
On the same counts, the results for `c1coc(-c2noc(CN3CCC(c4ccn[nH]4)CC3)n2)c1` are 0.546% and 0.0749%.
Take `Cc1ccsc1CNc1cc(N2CCCC2CO)ncn1` (centres undefined): the Percent Effect was 3.04% in experiment [1] and -22.2% in experiment [2].
For the molecule `CCc1nc(C2CCCN2CCCS(=O)(=O)c2ccccc2)no1` (centres undefined), the Percent Effect is -4.39% in experiment [1] and -9.14% in experiment [2].
For `Cn1cc(CN2CC[C@@H]3O[C@H](C(=O)N4CCOCC4)C[C@@H]32)cn1`, the Percent Effect is 0.521% in experiment [1] and -23.7% in experiment [2].
With `CCN(CC)C(=O)c1nnn(-c2ccc(C)cc2)c1C1CC1`, the Percent Effect in experiment [1] is -1.37%; in experiment [2], -1.32%.
`CC(C)CS(=O)(=O)N1C[C@H]2C[C@H](C(=O)NCc3ccccc3)[C@@H](C1)O2`: the Percent Effect in experiment [1] was 2.67%; in experiment [2], -41.8%.
On the same counts, the results for `Cc1csc(N2CCCN(C(=O)c3cnns3)CC2)n1` are 1.66% and -7.36%.
On the same counts, the results for `CC(C)N1CCO[C@H]2CN(C(=O)c3ccc(N(C)C)cc3)C[C@H]21` are 2.49% and -4.13%.
For the molecule `Cc1cn2c(n1)CCC(NC(=O)c1c[nH]c(C)n1)C2` (centres undefined), the Percent Effect in experiment [1] is -7.1%; in experiment [2] it was 14.6%.
Regarding `CC(NC1(CNC(=O)C(C)(C)C#N)CCOCC1)c1ccccc1` (centres undefined), the results for the Percent Effect in experiment [1] and in experiment [2] were -6.25% and -10.5%, respectively.
The matching figures for `Cc1cnn(CC2CN(CC(=O)NCCc3cccs3)CCO2)c1` (centres undefined): -11.2% and 6.55%.
On the same counts, the results for `CN1CC(=O)N(c2cccc(F)c2)CC12CCN(S(C)(=O)=O)C2` (centres undefined) are -0.565% and 8.46%.
